# Test results taken from the supplement of paper PMC6555819.
# Test system: VDR:RXRa (NR concentration 270 nM, RXRa partner concentration 90 nM)
# Assay: PBM binding z-score (relative to random genomic background probes); higher = stronger binding; sequences stand for … in GC…GCGATTGACAGCGTAGAATGAAGG
# Protocol: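 Protein-binding microarray (Agilent 4x180K custom design, double-stranded 60-nt probes: 5' GC cap, 34-nt variable region, 24-nt constant primer region; full probe sequence given). Purified or IVT nuclear receptor:RXRα heterodimers (3:1 NR:RXRα, mostly 270:90 nM) or homodimers were incubated for 1 h in PBS with 2% milk and no ligand, then detected with Alexa488 antibodies. Fluorescence from o1-orientation probes (~5 replicates averaged) was converted to z-scores against 500 random hg19 background probes. Variable regions are seed direct-repeat (DR0–DR5) sites, all their single-nucleotide variants and half-site ablations.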
row,Sequence,PBM binding z-score
1,ATCGAAAGGTCGTGAGGTAAGTATACAGAAAGGC,3.44
2,ACTAGTTGGTCAGCTGAGGTCACACCCAATTCGG,4.19
3,CCTACTGGGCCAAAAAGTTCATTGATGCCGATAA,3.68
4,GATACAGGGTCAAGGTCAGAGTACGCGTATTGAT,5.53
5,AATACAGGGTGACTAGGCCAGAGTAGGTACGAAT,0.257
6,TAGCCTAGGTCATACAGGGGCCAGTATAGAAAGC,2.6
7,CGTACAAGGTCAAAGGTCAGTGAAGAGATGACGG,6.84
8,CCTACTGGACCAAGGTCATTGATCAGTCAAAGCA,3.44
9,TCGCCTAGGTCATGGGCCAGTATACCACGCGAAC,2.09
10,TCTAGTTGGTCACGGAGGTCCCACACGACGGGTA,1.19
11,GGAACGAGGGCAAAGTTCATAGCATCTGTCGACG,5.05
12,TGAATGAGGTTAAATATCAGGGAACGTGGCGTCG,1.54
13,ATCGAAAGGTCGACGAGGTGAGTAAACACCGTTT,5.22
14,CCTACTGGGCCGTTCAGAGGTCATTGATCATATG,3.58
15,CGTCCAAGGACAATGCTAGGTCAGTGAAAGCATT,0.294
16,TCTAGTTGGTCACGGAGGGCACACACGACGGGTA,3.62
17,GTTACAGGGTCAAGGCCAGAGTACGCGTATTGAT,4.45
18,CCTAGTTGGTCAAGGTCACACCCGCTATAGGTAC,3.99
19,CGAACTAGGTCATCCAGGACCGTGAATACATTGA,2.39
20,TATAAAGGGTCAAAGGCCAGAGTACGAATGTCGA,4.86

row,Sequence,PBM binding z-score
1,CCAACTGGGCCAAAAAGGTCATTGATGCCGATAA,4.89
2,CGTCCAAGGTCATAGGAGGTCAATGAAGACAGAT,7.01
3,CCTACTGGGCCAAAGGTGATTGATTCCAATGCTC,0.0696
4,CCGAGTTGGTCAAGGTCACACACGCTATAGGTAC,4.7
5,CCTCGGAGGTCAACAGGAGGTCAGAGCTGCCAGA,6.19
6,CCTTACGGGTCAAGGTTATAGCCCGGGTGGTACG,3.31
7,TACCCTAGGTCATTGGGCCAGTATAGTACGCATC,2.73
8,CGTCCAAGGTCACGGTCAGTGAAAGAGACTCGAA,5.13
9,CGAACTAGGTCAAGGGACAGTGAAAGGCGACGTA,0.899
10,ATATGTAGGTTACCTGGGGTCATTCAGACTAGGC,6.78
11,AGAATGAGGTTACTAAAGATCAGGGAAACGCTTG,0.79
12,TATACAAGGTCAAAGGCCAGAGTACGAATGTCGA,4.83
13,CGAACTACGTCATCCAGGACAGTGAATACATTGA,0.17
14,CCTACTCGGCCAAAAAGGTCATTGATGCCGATAA,4.9
15,CGAACTAGGTCATTGACAGGACAATGAATAGTAA,2.62
16,TACCCTAGGTCATGGGCCAGTATACCACGCGAAC,2.67
17,TAGCCTAGTTCATGCGGGCCAGTATAGTGTCGGC,1.14
18,TCTGCTAGGTCAACGATGGTCAGTTAATCTGCTA,1.62
19,AGAATGGGGTTACCAAAGATCAGGGAAACGCTTG,2.66
20,CGTCAAAGATCAAGGTAACGTAACAGAAAGCAGC,-0.129
